Source: PubChem BioAssay (EPA / NIEHS)
“And” between values parts separate entries of the source, which are not always exact repeats. Equal entries are not always repeated. A structure can be active in one record and inactive in another. The source made the active and inactive calls. The calls were made as follows: active = hit-call score of the fitted dose curve at least 0.9, where 1 is the maximum; inactive = score below 0.9.

Key:
[1] = APR_HepG2_CellCycleArrest_24hr: Apredica 24-hour HepG2 Assay for Cell Cycle Arrest (AID 2282905); settings: imaging, actives raise or lower the signal;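 also: cell cycle arrest scored as ratio of 2N to 4N nuclear DNA content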
Outline: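 Compounds (0.39 to 200 uM, final DMSO 0.5% v/v) are applied to HepG2 cells for 24 hours; cells are then fixed, permeabilized and nuclei labeled with Hoechst 33342. Automated imaging measures DNA content, and activity is fitted in both directions against DMSO.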

[2] = APR_HepG2_StressKinase_1hr: Apredica 1-hour HepG2 Assay for Stress Kinase (AID 2282906); settings: HepG2 stress kinase (phospho-c-Jun) imaging, actives raise or lower the signal
Outline: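 High-content imaging of phospho-c-Jun immunostaining (with Hoechst nuclear identification) after a 1 h exposure of HepG2 cells to 10 concentrations from 0.39 to 200 uM, final DMSO 0.5%. Fitted bidirectionally against DMSO.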

[3] = APR_HepG2_NuclearSize_24hr: Apredica 24-hour HepG2 Assay for Nuclear Size (AID 2282907); settings: high-content imaging, actives raise or lower the signal
Outline: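 Nuclear size is measured by fluorescence high-content imaging of Hoechst-labelled HepG2 nuclei after 24 hr of treatment (0.39–200 uM, 0.5% DMSO). Cells are fixed in 3.7% formaldehyde before staining, and DMSO serves as the baseline for bidirectional curve fitting.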

[4] = APR_HepG2_CellLoss_24hr: Apredica 24-hour HepG2 Assay for Cell Loss (AID 2282908); settings: high-content imaging;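 as to AC50: fit in both directions so a hit may be cell loss or gain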
Outline: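 Nuclear count serves as the viability measure: treated cells are fixed, permeabilized and labelled with Hoechst 33342, and six images per well are analysed to identify valid nuclei. Doses span 0.39–200 uM, and activity in either direction is scored against DMSO.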

[5] = APR_HepG2_MitoticArrest_24hr: Apredica 24-hour HepG2 Assay for Mitotic Arrest (AID 2282910); settings: high-content imaging, actives raise or lower the signal
Outline: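 Treatment lasted 24 hr in the human HepG2 line at 0.39–200 uM, solvent held at 0.5% DMSO. Fixed cells were stained with Hoechst 33342 and anti-phospho-histone H3, imaged at 20x, and analysed by gain- or loss-of-signal fitting against DMSO.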

[6] = APR_HepG2_MitoMembPot_24hr: Apredica 24-hour HepG2 Assay for Mitochondrial Membrane Potential (AID 2282911); settings: imaging, actives raise or lower the signal
Outline: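 Mitochondrial membrane potential imaged via MitoTracker Red CMXRos (250 nM, 30 min pre-fixation) in fixed HepG2 cells with Hoechst nuclear identification. Ten concentrations 0.39–200 uM, 24 h treatment, 0.5% DMSO; CCCP as positive control.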

[7] = APR_HepG2_CellCycleArrest_72hr: Apredica 72-hour HepG2 Assay for Cell Cycle Arrest (AID 2282914); settings: high-content imaging, actives raise or lower the signal
Outline: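 Read-out: nuclear DNA content from Hoechst 33342 high-content imaging (20x, six fields/well) after 3.7% formaldehyde fixation, fitted bidirectionally against DMSO. Treatment was 72 h in HepG2, ten concentrations 0.39–200 uM, duplicate, 0.5% DMSO.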

[8] = APR_HepG2_CellLoss_72hr: Apredica 72-hour HepG2 Assay for Cell Loss (AID 2282915); settings: high-content imaging
Outline: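 HepG2 cells were exposed for 72 hr to compounds at 0.39–200 uM (ten concentrations, duplicate) in 0.5% v/v final DMSO. Nuclei were stained with Hoechst 33342 after 3.7% formaldehyde fixation, imaged at 20x, and counted; fits bidirectional versus DMSO.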

[9] = APR_HepG2_P-H2AX_72hr: Apredica 72-hour HepG2 Assay for H2AX Phosphorylation (AID 2282916); settings: imaging, actives raise or lower the signal;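 also: phospho-histone H2A.x immunostain intensity per cell marking DNA damage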
Outline: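 Human hepatoma HepG2 cells are dosed across ten concentrations (0.39 to 200 uM, 0.5% v/v DMSO) and incubated 72 hr. Phospho-histone H2A.x is then detected by antibody staining alongside c-Jun and Hoechst, and quantified by automated fluorescence imaging.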

[10] = APR_HepG2_MitoMembPot_72hr: Apredica 72-hour HepG2 Assay for Mitochondrial Membrane Potential (AID 2282917); settings: imaging, actives raise or lower the signal
Outline: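 HepG2 cells exposed 72 h to compounds at 0.39–200 uM (0.5% v/v DMSO, duplicates); MitoTracker Red CMXRos 250 nM loaded 30 min before 3.7% formaldehyde fixation, imaged by HCS fluorescence. Bidirectional fit versus DMSO.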

[11] = APR_HepG2_MitoticArrest_72hr: Apredica 72-hour HepG2 Assay for Mitotic Arrest (AID 2282918); settings: high-content imaging, actives raise or lower the signal
Outline: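 High-content imaging of fixed human HepG2 cells after 72 h compound exposure (0.39–200 uM, duplicates, 0.5% DMSO); mitotic arrest scored from phospho-histone H3 and nuclear Hoechst staining relative to DMSO.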

[12] = APR_HepG2_P-H2AX_24hr: Apredica 24-hour HepG2 Assay for H2AX Phosphorylation (AID 2282920); settings: high-content imaging, actives raise or lower the signal
Outline: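 High-content imaging of phospho-histone H2A.x immunofluorescence, nuclei counterstained with Hoechst 33342, in fixed HepG2 cells. Compounds ran 0.39–200 uM in duplicate for 24 h, final DMSO 0.5%. Signal change fitted both directions against DMSO.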

[13] = APR_HepG2_StressKinase_72hr: Apredica 72-hour HepG2 Assay for Stress Kinase (AID 2282921); settings: HepG2 stress kinase (phospho-c-Jun) imaging, actives raise or lower the signal
Outline: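 After a 72 h compound treatment spanning 0.39 to 200 uM, formaldehyde-fixed cells are labelled for phosphorylated c-Jun and nuclei, imaged by automated fluorescence microscopy, and activity is fitted in both directions relative to DMSO controls.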

[14] = APR_HepG2_StressKinase_24hr: Apredica 24-hour HepG2 Assay for Stress Kinase (AID 2282922); settings: HepG2 stress kinase (phospho-c-Jun) imaging, actives raise or lower the signal
Outline: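 After 24 hr compound treatment (up to 200 uM, final DMSO 0.5% v/v), HepG2 cells are fixed and multiplex-labeled; phospho-c-Jun intensity is captured by high-content fluorescence imaging and analyzed relative to DMSO.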

[15] = APR_HepG2_MitoMass_72hr: Apredica 72-hour HepG2 Assay for Mitochondrial Mass (AID 2282924); settings: high-content imaging, actives raise or lower the signal;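 also: MitoTracker Red CMXRos stain intensity per cell imaged as mitochondrial mass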
Outline: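 Steps: treat HepG2 72 hr (0.39–200 uM, duplicate wells); load MitoTracker Red CMXRos, 250 nM, 30 min; fix with 3.7% formaldehyde, permeabilise with 0.5% Triton X-100; capture images, nuclei via Hoechst 33342; fit bidirectionally against DMSO.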

[16] = APR_HepG2_p53Act_24hr: Apredica 24-hour HepG2 Assay for p53 Activation (AID 2282913); settings: high-content imaging, actives raise or lower the signal;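 also: p53 protein immunofluorescence averaged per cell in HepG2 with Hoechst nuclei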
Outline: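 Fluorescence imaging of formaldehyde-fixed HepG2 cells labelled for p53 and with Hoechst, 24 h after dosing (0.39–200 uM, duplicate wells, 0.5% v/v DMSO). Signal fitted in both directions relative to DMSO.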

[17] = APR_HepG2_MicrotubuleCSK_72hr: Apredica 72-hour HepG2 Assay for Microtubule CSK Stabilty (AID 2282919); settings: HepG2 microtubule cytoskeleton, high-content imaging, actives raise or lower the signal
Outline: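 Ten-point dosing (0.39–200 uM, 0.5% DMSO) of HepG2 for 72 hr, with taxol as the cytoskeletal positive control. The cells were formaldehyde-fixed and then stained with alpha-tubulin/Cy5 and Hoechst. Imaging at 20x used a −2 um Z offset for tubulin.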

[18] = APR_HepG2_p53Act_72hr: Apredica 72-hour HepG2 Assay for p53 Activation (AID 2282923); settings: high-content imaging, actives raise or lower the signal;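 also: average cellular p53 protein immunofluorescence intensity in HepG2 cells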
Outline: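 Imaging-based endpoint: after 72 hr compound exposure (up to 200 uM, 0.5% DMSO), fixed and permeabilized monolayers were labelled with anti-p53 antibody and imaged; signal change in either direction was fitted relative to DMSO controls.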

[19] = APR_HepG2_MitoMass_24hr: Apredica 24-hour HepG2 Assay for Mitochondrial Mass (AID 2282912); settings: high-content imaging, actives raise or lower the signal
Outline: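 After 24 hr of treatment at 0.39 to 200 uM, HepG2 cells take up 250 nM MitoTracker Red CMXRos for 30 min and are then fixed with 3.7% formaldehyde. Per-well images are quantified, and any change in either direction is scored against solvent.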

Measured: AC50

COc1nc(C)nc(NC(=O)NS(=O)(=O)c2ccccc2CCC(F)(F)F)n1
inactive: [1] | [2] | [3] | [4] | [5] | [6] | [7] | [8] | [9] | [10] | [11] | [12] | [13] | [14] | [15]

CCOC(=O)C(Cl)Cc1cc(-n2nc(C)n(C(F)F)c2=O)c(F)cc1Cl (configuration not stated)
inactive: [1] | [2] | [3] | [4] | [5] | [6] | [16] | [7] | [8] | [9] | [10] | [11] | [17] | [12] | [13] | [14] | [18] | [15]

CS/C(C)=N/OC(=O)N(C)SN(C)C(=O)O/N=C(\C)SC
inactive: [1] | [2] | [3] | [5] | [6] | [19] | [7] | [8] | [9] | [10] | [11] | [12] | [13] | [14] | [15]
active: [4] 47.4 µM

C#CCOS(=O)OC1CCCCC1Oc1ccc(C(C)(C)C)cc1 (configuration not stated)
active: [1] 3.03 µM | [4] 7.2 µM | [6] 6.31 µM | [7] 2.92 µM | [8] 3.12 µM | [10] 3.43 µM
inactive: [2] | [3] | [5] | [9] | [11] | [12] | [13] | [14] | [15]

CC1=C(C(=O)Nc2ccccc2)SCCO1
inactive: [1] | [2] | [3] | [4] | [5] | [6] | [16] | [7] | [8] | [9] | [10] | [11] | [12] | [13] | [14] | [15]

COc1cnc(OC)n2nc(NS(=O)(=O)c3c(OCC(F)F)cccc3C(F)(F)F)nc12
inactive: [1] | [2] | [3] | [4] | [5] | [6] | [7] | [8] | [9] | [10] | [11] | [12] | [13] | [14] | [15]

CC(C)C1(C)N=C(c2nc3ccccc3cc2C(=O)O)NC1=O (configuration not stated)
inactive: [1] | [2] | [3] | [4] | [5] | [6] | [7] | [8] | [9] | [10] | [11] | [12] | [13] | [14] | [15]

CC1COC(Cn2cncn2)(c2ccc(Oc3ccc(Cl)cc3)cc2Cl)O1 (configuration not stated)
active: [4] 94.7 µM | [5] 94.4 µM | [6] 105 µM | [7] 64.3 µM | [8] 10.6 µM | [10] 52.6 µM | [15] 60.6 µM
inactive: [1] | [2] | [3] | [9] | [11] | [12] | [13] | [14] | [18]

COP(=S)(OC)Oc1nc(Cl)c(Cl)cc1Cl
inactive: [1] | [2] | [3] | [4] | [5] | [6] | [7] | [9] | [10] | [11] | [12] | [13] | [14] | [15]
active: [8] 151 µM

C=CCC1=C(C)[C@@H](OC(=O)[C@@H]2[C@@H](C=C(C)C)C2(C)C)CC1=O
active: [4] 99.2 µM | [8] 102 µM | [11] 67.4 µM | [12] 118 µM
inactive: [1] | [2] | [3] | [5] | [6] | [7] | [9] | [10] | [13] | [14] | [15]

CC(Oc1ccc(Cl)cc1Cl)C(=O)O (configuration not stated)
inactive: [1] | [2] | [3] | [4] | [5] | [6] | [7] | [8] | [9] | [10] | [11] | [17] | [12] | [13] | [14] | [18] | [15]

COP(N)(=O)SC (configuration not stated)
inactive: [1] | [2] | [3] | [4] | [5] | [6] | [7] | [8] | [9] | [10] | [11] | [12] | [13] | [14] | [15]

CCCCNC(=O)OCC#CI
inactive: [1] | [2] | [3] | [5] | [7] | [9] | [10] | [11] | [12] | [13] | [14] | [18] | [15]
active: [4] 2.6 µM and 6.77 µM | [6] 119 µM and 41 µM | [8] 1.45 µM and 7.9 µM | [11] 9.07 µM | [15] 5.54 µM

N#Cc1cc(Br)c(O)c(Br)c1
active: [6] 89.4 µM | [7] 100 µM | [8] 101 µM
inactive: [1] | [2] | [3] | [4] | [5] | [16] | [9] | [10] | [11] | [12] | [13] | [14] | [15]
